Most compounds without a hit are left out; they make up all but 2.8% or so of the library.
IP6K1 inh = Primary qHTS assay for small molecule inhibitors of Inositol hexaphosphate kinase 1 (IP6K1); Inositol hexakisphosphate kinase 1 (Homo sapiens), Q92551; IP6K1 kinase, ADP-Glo luminescence, 2 h; stronger effect = lower value; activity change, % (series mostly up to about 58 µM); actives 0.81% (n = 140,000); in the data active = activity change below about -25%; note: % is set by controls: 0 for no effect and ±100 for the full control effect
Target sequence (Q92551 whole entry, looked up): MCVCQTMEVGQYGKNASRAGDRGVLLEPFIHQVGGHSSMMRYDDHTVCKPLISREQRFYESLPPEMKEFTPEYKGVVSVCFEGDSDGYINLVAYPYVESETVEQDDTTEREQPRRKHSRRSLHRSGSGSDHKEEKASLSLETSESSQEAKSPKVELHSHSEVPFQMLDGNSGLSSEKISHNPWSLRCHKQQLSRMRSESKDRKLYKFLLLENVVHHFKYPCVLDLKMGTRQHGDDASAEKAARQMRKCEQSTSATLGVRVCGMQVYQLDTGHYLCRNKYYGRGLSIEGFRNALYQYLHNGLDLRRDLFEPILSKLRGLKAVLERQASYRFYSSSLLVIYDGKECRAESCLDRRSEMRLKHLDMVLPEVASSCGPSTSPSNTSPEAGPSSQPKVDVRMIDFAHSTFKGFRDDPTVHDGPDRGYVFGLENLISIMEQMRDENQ
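ADP-Glo luminescence measures ADP made by human IP6K1 during a 2 h RT reaction with ATP/IP6 (mix at 1.3 mM/130 uM); top library doses 57.5 and 19.1 uM final.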
KDM5B inh = Primary screen for KDM5B Histone Demethylases FDH-coupled qHTS | KDM5B demethylase, FDH-coupled NADH fluorescence (FDH is formaldehyde dehydrogenase) | actives 2.6% (n = 220,000) | Potency, µM (top dose mostly 57.7 µM), hits mostly inhibitors | Lysine-specific demethylase 5B (Homo sapiens), Q9UGL1; active = well fitted inhibition curve with a large enough effect; inconclusive = small, poorly fitted or top-dose-only effect; inactive = no such curve, though single readings can be large or run the other way; note: potency is the fitted concentration of half-maximal effect; 0% is about no effect; nearly all actives have a fitted effect of over 70% in size
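qHTS format, multiple compound concentrations. Buffer 50 mM HEPES pH 7.5/0.01% Tween-20; 200 nM KDM5BΔAP final; 10 min compound preincubation; substrate-mix levels 12.5 µM peptide, 25 µM α-KG, 0.25 mM NAD⁺; 30 min RT; ΔRFU.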
An asterisk follows results filed as active.

How did Cc1cccc(-c2cccc(CN3CCC(N[S+](=O)([O-])c4cccc(C(F)(F)F)c4)CC3)c2)c1 do in these assays?
IP6K1 inh: 5

How did COC(=O)[C@@H]1Cc2ncn(Cc3ccc(Cl)cc3)c2CN1Cc1cccs1 do in these assays?
IP6K1 inh: -8; KDM5B inh: 28µM*

Results for COc1ccc(-c2ccc3ncn(-c4ccc(F)cc4F)c(=O)c3n2)cc1OC ?
IP6K1 inh: -4; KDM5B inh: 40µM*

What do the screens show for `Cc1ccc(-c2cccc(CN3CCCC(N[S+](C)(=O)[O-])C3)c2)cc1Cl` (configuration not stated)?
IP6K1 inh: -3

What do the screens show for `Cc1ccc(OCC(=O)N2CCC(CC(=O)N(C)Cc3ccccc3)C2)cc1` (configuration not stated)?
IP6K1 inh: 6

Results for CCCOC(=O)c1ccc(OC(=O)CCCOc2ccc(Cl)cc2Cl)cc1 ?
KDM5B inh: inactive

Results for Cc1cn2nc(C(=O)NC3CCc4ccccc43)cc2c(N2CCCC2)n1 (configuration not stated) ?
IP6K1 inh: -3; KDM5B inh: 14µM*

What do the screens show for `Cc1c(Cl)cccc1NC(=O)CCNC(=O)c1cccs1`?
KDM5B inh: inactive

How did Cc1ccc(-c2cn3c(n2)CO[C@@H](CNC(=O)NCc2ccccc2)C3)cc1 do in these assays?
IP6K1 inh: -4; KDM5B inh: inconclusive

How did COCCn1c(=O)c(C(=O)NCc2ccc(C(F)(F)F)cc2)nc2cccnc21 do in these assays?
IP6K1 inh: 12

What do the screens show for `COc1ccc(C2C(c3ccc(C)cc3)=C(O)C(=O)N2CCc2ccccc2)cc1` (configuration not stated)?
KDM5B inh: inactive

How did N#Cc1cccc(-c2cn3c(n2)N(C(=O)c2cccs2)CCC3)c1 do in these assays?
IP6K1 inh: 13; KDM5B inh: 28µM*

How did COc1ccc(-c2[nH]nc3ncc(-c4ccc([S+](C)(=O)[O-])cc4)nc23)cc1F do in these assays?
IP6K1 inh: 19; KDM5B inh: inactive

What do the screens show for `COc1ccc(CCC(=O)N[C@H]2[C@@H]3CCO[C@@H]3[C@@H]2C2CCCC2)cc1OC`?
IP6K1 inh: -1; KDM5B inh: inactive

What do the screens show for `COCC1CN(C)CC12CCN(Cc1cc(C)nn1C)CC2` (configuration not stated)?
IP6K1 inh: -3; KDM5B inh: inactive

What do the screens show for `COc1cccc(-c2ccc(C(=O)N3CCC(C(=O)NC4CCCCC4)CC3)cc2)c1`?
IP6K1 inh: 25

Results for CC(=O)c1ccc(NC(=O)N[C@H]2CO[C@H]3[C@@H]2OC[C@@H]3n2nnnc2-c2ccc(N(C)C)cc2)cc1 ?
IP6K1 inh: 3; KDM5B inh: inconclusive

How did CN(C)CCNC(=O)c1nc2nc(-c3ccccc3)c(-c3cccnc3)cc2n1C do in these assays?
IP6K1 inh: 6; KDM5B inh: 20µM*

What do the screens show for `Cc1noc(C)c1-c1cc2c(cc(-c3ccccc3)n2C)c(N(C)C)n1`?
IP6K1 inh: -3; KDM5B inh: inactive

What do the screens show for `CCNC(=O)[C@@H]1C[C@H](N)CN1C(=O)c1ccc(NC(C)=O)cc1C`?
IP6K1 inh: -19; KDM5B inh: inactive

Results for Cc1cc(Cl)ccc1Nc1nc(N2CCOCC2)nc2nccnc12 ?
KDM5B inh: inactive

What do the screens show for `COc1ccc(-c2ccc3c(n2)CN(Cc2csc(C)n2)C(=O)CO3)cc1F`?
IP6K1 inh: -6; KDM5B inh: 35µM*

Results for O=C(NCC(=O)N1CCN(c2ccccn2)CC1)c1cc2ccccc2[nH]1 ?
IP6K1 inh: 2; KDM5B inh: 14µM*

Results for Cn1c2c(c3ccccc31)CN(C(=O)Nc1ccccc1)CC2 ?
IP6K1 inh: -5; KDM5B inh: 22µM*

How did CN(C)C[C@@H]1CN(Cc2ccncc2)C[C@H]1NC(=O)c1ccoc1 do in these assays?
IP6K1 inh: 4; KDM5B inh: inconclusive

How did Cc1ccc(CNC(=O)c2c(C)noc2-c2ccc3c(c2)OCO3)o1 do in these assays?
IP6K1 inh: -11; KDM5B inh: 25µM*

How did c1ccc(-c2ccnc3nc(-c4cccs4)nn23)cc1 do in these assays?
IP6K1 inh: -7; KDM5B inh: 32µM*

Results for O=C1NCCCCCCN(C(=O)C2CCCC2)[C@H]2C[C@H](C(=O)N3CCN(c4ccccn4)CC3)C[C@@H]12 ?
IP6K1 inh: 9; KDM5B inh: inconclusive

What do the screens show for `O=C(NCc1nnc2cc(-c3nc(C4CC4)no3)ccn12)c1cccnc1`?
IP6K1 inh: 6; KDM5B inh: 28µM*

What do the screens show for `Cc1nc2cnccn2c1C(=O)NCc1cccc(F)c1`?
IP6K1 inh: -4

How did COc1nccnc1NC1CCN(C(=O)Cc2ccsc2)CC1 do in these assays?
IP6K1 inh: -2; KDM5B inh: 32µM*

Results for C[S+](=O)([O-])c1ccc(-c2nc(C(=O)N3CCCC3)n3ccncc23)cc1 ?
IP6K1 inh: -8; KDM5B inh: inconclusive

Results for c1cc(-c2ccnc3nc(C4CCC4)nn23)ccn1 ?
IP6K1 inh: -13; KDM5B inh: 28µM*

What do the screens show for `C=CCO[C@@H]1C[C@H]2C(=O)Nc3ccc(-c4ccccc4)cc3C(=O)N2C1`?
IP6K1 inh: 5; KDM5B inh: inactive

What do the screens show for `O=C(NCc1cccc(C(F)(F)F)c1)C1CCCN1Cc1ccc(-c2cncnc2)cc1` (configuration not stated)?
IP6K1 inh: -2

How did Cc1ccc(Nc2ccnc(N3CCC(NC(=O)c4ccc(F)cc4)CC3)n2)cc1 do in these assays?
IP6K1 inh: 6

How did Cc1noc(C)c1S(=O)(=O)N1CCc2nc3cc(-c4ccccc4)[nH]n3c(=O)c2C1 do in these assays?
IP6K1 inh: 6; KDM5B inh: 28µM*

Results for COc1ccc(F)cc1-c1ccc(CN2CCCCC2C(=O)NCc2ccccc2F)cc1 (configuration not stated) ?
IP6K1 inh: 5

Results for COc1ccc(-c2noc([C@@H]3CCCN3C(=O)Cc3ccc(C)cc3)n2)cc1 ?
IP6K1 inh: 9; KDM5B inh: inactive

Results for Cc1cc(CN(C)Cc2cn(-c3cccc(F)c3)nc2-c2ccc(C)o2)n[nH]1 ?
IP6K1 inh: 10; KDM5B inh: 25µM*

How did Cn1nccc1-c1ccc2ncn(Cc3ccccc3)c(=O)c2n1 do in these assays?
IP6K1 inh: -1; KDM5B inh: inconclusive

Results for Cn1ncc2c(C(=O)NCCc3ccc(F)cc3)cc(-c3ccc(Cl)nc3)nc21 ?
IP6K1 inh: 14

How did COc1ccccc1C(=O)NC1CCN(Cc2cccc(-c3ccccc3OC)c2)CC1 do in these assays?
IP6K1 inh: 2

What do the screens show for `COc1ccc(-c2cc(C(=O)NCCc3cnc[nH]3)c3c(c2)N(C)CCO3)cc1OC`?
IP6K1 inh: -16; KDM5B inh: 32µM*

Results for O=[S+]([O-])(NC1CCN(c2ccc3nnc(C4CC4)n3n2)C1)c1cccc(C(F)(F)F)c1 (configuration not stated) ?
IP6K1 inh: 20

What do the screens show for `COc1ccccc1-c1nc2cnccn2c1NCCC(=O)Nc1ccc(C)cc1C`?
IP6K1 inh: 16; KDM5B inh: inconclusive

Results for Cc1cc2cc(-c3c(C)noc3C)nc(Nc3ccc(F)cc3)c2o1 ?
IP6K1 inh: 12; KDM5B inh: 32µM*

Results for Cc1ccsc1-c1[nH]nc2ncc(-c3ccccc3F)nc12 ?
IP6K1 inh: 17; KDM5B inh: inactive

Screening results as filed in PubChem.
